Bioassay records from PubChem.
bovine MsrA act: bovine MsrA enzyme activators, primary screen, biochemical, absorbance, HTS; Methionine sulfoxide reductase A (Bos taurus); purified bovine MsrA, absorbance read-out; activation, % at 10.6 µM; actives 0.3% (n = 360,000); AID 602163, 2012; in the data active means activation above about 7.5%
MsrA inhibitor: bovine MsrA enzyme inhibitors, primary screen, biochemical, absorbance, HTS; purified bovine MsrA, absorbance read-out; Methionine sulfoxide reductase A (Bos taurus); actives 0.75% (n = 360,000); AID 651718, 2012; inhibition, % at 15.5 µM; in the data active means inhibition above about 4.5%
PLCg1 inh: PLC-gamma1 enzyme inhibitors, primary screen, biochemical, fluorescence, purified enzyme; actives 0.84% (n = 370,000); fluorogenic substrate; AID 720700, 2013; inhibition, % at 12.2 µM; 1-phosphatidylinositol 4,5-bisphosphate phosphodiesterase gamma-1 (Homo sapiens), P19174
PLC-beta3 inh: human PLC-beta3 inhibitors, primary screen, biochemical, fluorescence | 1-phosphatidylinositol 4,5-bisphosphate phosphodiesterase beta-3 (Homo sapiens), Q01970 | actives 0.18% (n = 370,000) | inhibition, % at 12.2 µM | AID 720704, 2013 | Purified PLC-beta3, fluorogenic substrate; in the data active means inhibition above about 11%
Target sequence (Q01970 whole entry, looked up): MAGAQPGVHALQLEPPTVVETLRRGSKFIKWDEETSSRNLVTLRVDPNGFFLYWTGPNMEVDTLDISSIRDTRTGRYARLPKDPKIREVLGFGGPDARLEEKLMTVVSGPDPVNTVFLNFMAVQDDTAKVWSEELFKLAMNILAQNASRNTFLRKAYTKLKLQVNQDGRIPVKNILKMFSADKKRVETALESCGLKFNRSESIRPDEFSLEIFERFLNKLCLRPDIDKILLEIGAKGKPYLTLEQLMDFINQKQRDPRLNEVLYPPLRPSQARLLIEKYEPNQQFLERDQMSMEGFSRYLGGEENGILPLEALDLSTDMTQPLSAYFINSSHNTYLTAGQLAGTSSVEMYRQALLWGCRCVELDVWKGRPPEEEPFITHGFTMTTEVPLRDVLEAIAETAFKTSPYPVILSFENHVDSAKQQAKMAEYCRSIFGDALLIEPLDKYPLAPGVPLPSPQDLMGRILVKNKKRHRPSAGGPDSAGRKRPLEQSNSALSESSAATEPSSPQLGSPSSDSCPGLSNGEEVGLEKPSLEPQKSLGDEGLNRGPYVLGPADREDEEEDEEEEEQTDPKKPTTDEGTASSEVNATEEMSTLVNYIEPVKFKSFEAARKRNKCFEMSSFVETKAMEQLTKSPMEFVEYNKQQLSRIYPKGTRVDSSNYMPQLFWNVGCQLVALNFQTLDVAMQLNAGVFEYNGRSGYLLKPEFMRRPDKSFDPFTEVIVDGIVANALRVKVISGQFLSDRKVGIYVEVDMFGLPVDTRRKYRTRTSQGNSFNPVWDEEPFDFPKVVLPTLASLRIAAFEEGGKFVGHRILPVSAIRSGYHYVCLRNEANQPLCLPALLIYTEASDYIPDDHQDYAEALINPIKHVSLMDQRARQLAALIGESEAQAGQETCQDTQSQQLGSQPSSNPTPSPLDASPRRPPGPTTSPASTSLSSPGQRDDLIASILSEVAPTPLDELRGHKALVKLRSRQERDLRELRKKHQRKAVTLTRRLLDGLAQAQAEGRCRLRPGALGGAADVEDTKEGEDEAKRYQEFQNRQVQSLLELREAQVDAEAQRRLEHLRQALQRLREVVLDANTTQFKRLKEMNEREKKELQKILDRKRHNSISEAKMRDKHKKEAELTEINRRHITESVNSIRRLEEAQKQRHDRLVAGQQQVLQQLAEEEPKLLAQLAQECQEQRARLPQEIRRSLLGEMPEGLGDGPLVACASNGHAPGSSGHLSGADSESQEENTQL
PLCgamma1 ctr: PLC-gamma1 enzyme inhibitors, counter-screen for PLC-beta3 inhibitor project, biochemical, fluorescence; shares compounds with PLCg1 inh; actives 3.1% (n = 3,300); purified PLC-gamma1, fluorogenic substrate; inhibition, % at 12.3 µM
PLCb3 confirm: PLC-beta3 inhibitor confirmation, biochemical, fluorescence, purified enzyme; shares compounds with PLCg1 inh; fluorogenic substrate fluorescence; inhibition, % at 12.3 µM; actives 1% (n = 3,300); in the data active means inhibition above about 11%
Each line names hits and unclear results; the compound was inactive in the other large screens (follow-up assays come after a bar, where shown); ! = a repeat was not active. A selection: hits, their analogues and other compounds. The true share with any hit is near 1.9%. Unless noted, no stated cut-off is given here; in the data, active means inhibition above about 9.5%; inactive means the rest.

O=c1c2ccc(Cl)cc2[nH]c(=S)n1CCCN1CCOCC1	PLC-beta3 inh 12 | PLCgamma1 ctr inactive | PLCb3 confirm inactive
CC(C)(C)NC(=O)[C@@H]1C[C@@H]2CCCC[C@@H]2CN1C[C@@H](O)[C@H](Cc1ccccc1)NC(=O)[C@H](CC(N)=O)NC(=O)c1ccc2ccccc2n1	PLCg1 inh 9.7! | PLCgamma1 ctr inactive | PLCb3 confirm inactive
COc1ccc(CNC(=O)C2(CC3CC(c4ccccc4)=NO3)CCN(C(=O)C3(C)CC3)CC2)cc1 (stereo unspecified)	PLCg1 inh 11 | PLCgamma1 ctr inactive | PLCb3 confirm inactive
CC1CC(C)CN(C(=O)c2ccc(CSc3nc4ccncc4[nH]3)cc2)C1 (stereo unspecified)	PLC-beta3 inh 14 | PLCgamma1 ctr inactive | PLCb3 confirm inactive
C/C(=N\NC(=O)Cn1ccc(C(F)(F)F)n1)c1ccc(N2CCOCC2)cc1	none
O=C(Nc1ccccc1C(F)(F)F)OC1CCC12CCC(c1ccccc1)CC2 (stereo unspecified)	none (no result: bovine MsrA act, MsrA inhibitor)
CCOc1cc(/C=C/c2nc3ccccc3c(=O)[nH]2)ccc1O	none
COc1cccc(N=c2oc3ccc(OC)cc3cc2-c2nc3ccccc3[nH]2)c1	none
Nc1cc(N)c2c(c1)C(=O)c1ccccc1-2	PLCg1 inh 9.8 | PLCgamma1 ctr inactive | PLCb3 confirm inactive
O=C(NCc1ccco1)/C(=C\C=C\c1ccccc1)NC(=O)c1ccco1	none
C=CCN1C(=O)[C@@H](CC(=O)NCc2ccc(OC)c(OC)c2)[C@]2(C(=O)OC)CCCCC=C12	none (no result: bovine MsrA act, MsrA inhibitor)
O=C(O)CCC(=O)CCC(=O)c1ccc(Cl)cc1	PLCg1 inh 11 | PLCgamma1 ctr inactive | PLCb3 confirm inactive
c1ccc(Cn2ccc3ccc(-c4ccc5ccn(Cc6ccc7ccccc7c6)c5c4)cc32)cc1	none (no result: bovine MsrA act, MsrA inhibitor)
CCOC(=O)C1CCN(Cc2ccc(O)c(OC)c2)CC1	PLCg1 inh 12 | PLCgamma1 ctr inactive | PLCb3 confirm inactive
CC(C)(C)c1ccc(OC(=O)c2ccc3snnc3c2)cc1	PLCg1 inh 10 | PLCgamma1 ctr inactive | PLCb3 confirm inactive
Cc1ccc2nc(-c3ccc(N)cc3)sc2c1	none
COc1ccc2c(c1)c(CCNNC(=O)C(C)(C)C)c(C)n2C(=O)c1ccc(Cl)cc1	none
Cc1cccc(NC(=O)c2cc(S(=O)(=O)c3ccccc3)ccc2Cl)c1	PLCg1 inh 11 | PLCgamma1 ctr inactive | PLCb3 confirm inactive
Nc1nnc(SCc2ccc(Cl)cc2)s1	none
CN1CCC(C)(C(=O)Nc2ccc3c(c2)OCCO3)C1 (stereo unspecified)	none
O=C(NCc1ccccc1)C1=C[C@H](c2ccc(C(F)(F)F)cc2)C[C@H](OCc2ccc(CO)cc2)O1	PLC-beta3 inh 14 | PLCgamma1 ctr inactive | PLCb3 confirm inactive
C/C=C/c1cccc(-c2nc(C(=O)N3CCOCC3)cc3c2[C@H](CCO)N(C(=O)NC(C)C)C3)c1	none
COc1ccc(NC(=O)Nc2ccc3c(c2)C(=O)N([C@H](C)CO)C[C@H](C)[C@@H](CN(C)S(=O)(=O)c2cccs2)O3)cc1	PLCg1 inh 11 | PLCgamma1 ctr inactive | PLCb3 confirm inactive
COC1CCCCC1Nc1cc(C)ccc1C (stereo unspecified)	PLCg1 inh 9.5 | PLCgamma1 ctr inactive | PLCb3 confirm inactive
CCOC(=O)COc1ccc(S(=O)(=O)N2CCN(c3ccccc3F)CC2)cc1	none
O=C(O)CCCN1C(=O)/C(=C\c2ccco2)SC1=S	PLCg1 inh 15 | PLCgamma1 ctr 23 | PLCb3 confirm inactive
COC(=O)c1cc2c(c3c4cc(OC)ccc4n(S(=O)(=O)c4ccccc4)c13)C(=O)N(C)C2	none (no result: bovine MsrA act)
COc1ccc(/C=C/C(=O)Nc2ccc3c(c2)CCC3)cc1OC	none
CC(=O)c1ccc(N2CCN(C(=O)c3ccco3)CC2)c(F)c1	none
COC(=O)N/N=C\C=C\c1ccc2c(c1)OCO2	none
CN(C)CCCN1CC(=O)N2CCc3ccc(Br)cc3C2CC1=O (stereo unspecified)	none (no result: bovine MsrA act)
[O-]C1=N/[N+](=C/c2ccccc2Cl)CC1	PLCg1 inh 11.4 | PLCgamma1 ctr inactive | PLCb3 confirm inactive
CCCCCCCCCCOC(=O)Cn1c(COc2ccccc2)[n+](C)c2ccccc21	PLCg1 inh 9.5 | PLCgamma1 ctr inactive | PLCb3 confirm inactive
COC(=O)c1cc(-c2ccc(OC)cc2)n[nH]1	none
O=S(=O)(c1ccccc1)c1ccccc1/C=N\O	PLCg1 inh 11 | PLCgamma1 ctr inactive | PLCb3 confirm inactive
CC(C)NC(=O)CC1C(=O)N(Cc2ccccc2)C(C)c2nc3ccccc3n21 (stereo unspecified)	PLCg1 inh 12.9 | PLCgamma1 ctr inactive | PLCb3 confirm inactive
CC(=O)Nc1ccc(CNc2nc(NC(C)C)nc3ccsc23)cc1	PLCg1 inh 10.9 | PLCgamma1 ctr inactive | PLCb3 confirm inactive
Cc1ccc(-n2c(SCC(=O)Nc3cccc4ccccc34)nnc2-c2cccs2)cc1	none (no result: bovine MsrA act, MsrA inhibitor)
CCN(CC(=O)NC1CCS(=O)(=O)C1)C(=O)C(c1ccccc1)c1ccccc1 (stereo unspecified)	PLCg1 inh 12 | PLCgamma1 ctr inactive | PLCb3 confirm inactive
CC1=C(C(=O)OCc2ccccc2)C(c2ccccc2OS(=O)(=O)c2ccc([N+](=O)[O-])cc2)NC(=O)N1CCCC(=O)O (stereo unspecified)	none
CCOC(=O)C1=C(C)N(CCCC(=O)O)C(=O)NC1c1ccccc1OS(=O)(=O)c1ccc([N+](=O)[O-])cc1 (stereo unspecified)	PLCg1 inh 12.4 | PLCgamma1 ctr inactive | PLCb3 confirm inactive
OC(COC1CCCCC1)CN1CCN(c2ccccc2)CC1 (stereo unspecified)	PLCg1 inh 13 | PLCgamma1 ctr inactive | PLCb3 confirm inactive
O=C(N/C(=C\c1ccccc1)C(=O)N1CCCCCC1)c1ccccc1	PLCg1 inh 9.6 | PLCgamma1 ctr inactive | PLCb3 confirm inactive
CN(Cc1ccccc1)C(=O)OCc1cn(Cc2ccccc2F)nn1	none (no result: bovine MsrA act, MsrA inhibitor)
CCOC(=O)c1c(C)[nH]c(C)c1S(=O)(=O)N(C)Cc1ccco1	PLCg1 inh 11 | PLCgamma1 ctr inactive | PLCb3 confirm inactive
O=C(Cc1ccccc1)Nc1ccc(N2CCOCC2)cc1N1CCOCC1	PLCg1 inh 15 | PLCgamma1 ctr inactive | PLCb3 confirm inactive
O=C(NCc1ccccc1)C1=C[C@H](c2ccccc2)C[C@H](OCc2ccc(CO)cc2)O1	none
CC(C)C[C@@H](CO)N1CCN(C)CCC1=O	PLCg1 inh 14 | PLCgamma1 ctr inactive | PLCb3 confirm inactive
